# Bioassay records from PubChem.
# BoNT-A LC inh2: BoNT A light chain protease inhibition; multiplex microsphere protease substrate cleavage, flow cytometry; inhibition, % at 10 µM; 0.17% of 360,000 active
# Anthrax LF prot: anthrax lethal factor protease inhibition | inhibition, % at 10 µM | P15917 | AID 588501 | multiplex microsphere protease cleavage assay, LF | 0.12% of 360,000 active
# BoNT F protease: inhibitors of Botulinum neurotoxin F light chain protease | Multiplex microsphere protease cleavage assay, flow cytometry | inhibition, % at 10 µM | 0.22% of 360,000 active; in the data active = inhibition above about 35%, passing the limit was not always enough; inconclusive = no clear call, values can overlap the other calls
# Autofluor counter: counter-screen for toxin protease inhibitors: compound fluorescence | 3.1% of 360,000 active | fluorescence intensity (test concentration not listed) | compound autofluorescence counterscreen, microsphere flow cytometry; active compounds read high; in the data active = fluorescence intensity above about 16000; inconclusive = no clear call, values can overlap the other calls
# Vc quorum ag: inducers of Vibrio cholerae quorum light production without autoinducers; AID 588436; activation, % at 18.7 µM; V. cholerae BH1578 lux reporter, luminescence, 6 h; 0.16% of 350,000 active; in the data active = activation mostly above about 9.7%, no sharp cut-off; inconclusive = no clear call, values can overlap the other calls; inactive = mostly below about 3.7%
# Hits are given with their value; i = inactive; ? = inconclusive; nt = not tested or not shown; + = active, no number. Sampled rows, rich in hits. Any-hit rate of the full collection: about 3.5%. Rule as the data show it, unless noted: active = inhibition above about 30%; inconclusive = no clear call, values can overlap the other calls; inactive = below that.
SMILES,BoNT-A LC inh2,Anthrax LF prot,BoNT F protease,Autofluor counter,Vc quorum ag
O=C(c1cc2ncc(Br)cn2n1)N1CCN(C(=O)c2ccco2)CC1,i,i,i,i,i
COc1ccc(OC)c(NC(=O)CCc2c[nH]c3ccccc23)c1,i,i,i,i,i
CCN(CC)S(=O)(=O)c1ccc(N2CCOCC2)c(NC(=O)c2sccc2C)c1,i,i,i,i,i
CC(C)(C)C(=O)Nc1cccc(-c2ncon2)c1,i,i,?,i,i
COc1ccc(CN2C(=O)CC(=O)NC2=O)cc1,?,i,i,21705,i
COc1cccc2cc(C(=O)NCC3CCCO3)c(=O)oc12 (configuration not stated),i,i,i,i,i
COc1ccc(OCc2nn[nH]n2)cc1,i,i,?,i,i
Cc1ccc(-c2nnc(N3CCN(C(=O)COc4ccccc4)CC3)c3ccccc23)cc1,i,i,i,16269,i
CCCCN(C(=O)c1c(CC)noc1C)c1c(N)n(CCC)c(=O)[nH]c1=O,i,i,i,i,i
COc1ccc(CCNC(=S)NC(=O)c2ccccc2)cc1OC,i,i,i,23568,i
CCN(CC)c1ccc(Nc2nc(N3CCOCC3)c3ccccc3n2)cc1,i,i,i,20077,i
O=C(Nc1cccn2ncnc12)c1ccccc1,i,i,i,21325,i
O=C(CSc1nnc(-c2ccco2)o1)c1ccc(F)c(F)c1,i,i,i,21701,i
COc1ccccc1OCc1nnc(SCC(=O)c2cc(Cl)ccc2OC)o1,?,i,i,21782,i
CCOc1cc(C(c2c(C)[nH][nH]c2=O)c2c(C)[nH][nH]c2=O)ccc1OCc1ccc([N+](=O)[O-])cc1,i,i,i,22205,i
O=C(CN1CCCC1)N1c2ccccc2C=Cc2ccccc21,i,i,i,i,i
O=C(Nc1cccn2ncnc12)c1ccc(Cl)cc1,?,i,i,23079,i
Cc1ccc2nc3c(c(C(=O)OCC(=O)NC4CCS(=O)(=O)C4)c2c1)CCCC3 (configuration not stated),i,i,i,i,i
Cc1cccc(C)c1NC(=O)c1csc(COCCO)n1,i,i,i,i,i
CN(C)c1ccc(C(=O)Nc2ccc(S(=O)(=O)NC3=NCCCCC3)cc2)cc1,i,i,i,22816,i
CCCCOc1ccc(Cl)cc1CSc1nnc(CC)n1N,i,i,i,24086,i
Clc1cccc(Oc2cnc3ccccc3n2)c1,i,i,i,i,i
COc1ccccc1-c1nnc(SCC(=O)Nc2ccc(S(N)(=O)=O)cc2)n1C,i,i,i,21773,i
Cc1ccc(-c2csc(=S)n2CC(=O)OCC(=O)NCc2ccco2)cc1,i,i,i,i,i
COc1ccc(C)cc1NC(=O)CNC(c1ccccc1)c1ccc(C)cc1 (configuration not stated),i,i,i,i,i
SMILES,BoNT-A LC inh2,Anthrax LF prot,BoNT F protease,Autofluor counter,Vc quorum ag
CC(C)Oc1cccc(C(=O)O)c1,?,i,i,18055,i
Cn1nc(C(F)(F)F)c(C(=O)Nc2ccc(F)cc2F)c1Sc1ccc(C(F)(F)F)cc1,i,i,i,22356,i
CSCCC(NC(=O)OC(C)(C)C)C(=O)NC(C(=O)NC(CC(C)C)C(N)=O)C(C)C (configuration not stated),i,i,71.7,i,i
CCOC(=O)c1sc(C)c(C(=O)NCCCN2CCOCC2)c1N,i,i,i,i,nt
CC(=O)c1ccc(S(=O)(=O)NCCOc2ccccc2)cc1,i,i,i,i,i
COc1cc(/C=C2\SC(=S)N(CCC(=O)Nc3ccccn3)C2=O)cc(OC)c1OC,i,i,i,i,i
CCc1ccc(CNc2ccc3c(c2)ncn3C)cc1,i,i,i,21662,i
Cn1c(=O)c2c(nc(NCCCN3CCOCC3)n2Cc2cccc(Cl)c2)n(C)c1=O,i,i,i,22276,i
COc1ccc(S(=O)(=O)N2CCN(C(=O)N3CCOCC3)C2C)cc1 (configuration not stated),i,i,i,i,i
Cc1cc(NC(=O)c2c([N+](=O)[O-])c(C)nn2C)no1,i,i,i,i,i
CCC(=O)Nc1sccc1C(=O)OC,?,i,i,22995,i
Cc1ccccc1Oc1cccc(C(=O)/C(C#N)=C/N(C)C)c1,i,i,i,i,i
CCc1noc(C)c1C(=O)NCCc1ccc(OC)c(OC)c1,?,i,i,24111,i
CC(=O)NC12CC3CC(C1)CC(C(=O)N1CCN(S(=O)(=O)c4ccc(C(C)C)cc4)CC1)(C3)C2,i,i,i,i,i
COc1ccccc1N1CC(C(=O)OCC(=O)c2ccc(F)cc2)CC1=O (configuration not stated),i,i,i,23806,i
COc1ccccc1N1CCN(/N=C/c2cc(OC)c(OC)c(OC)c2)CC1,i,i,i,i,i
CCOC(=O)CSc1nc2sc3c(c2c(=O)n1C1CCCCC1)CCN(C)C3,74.2,48.6,i,i,i
O=C1N(c2ccc(Cl)c(Cl)c2)CN(Cc2ccccc2)CN1n1cnnc1,i,i,i,17448,i
O=C(NCCOC(=O)c1ccccc1C(=O)OCCNC(=O)c1cccnc1)c1cccnc1,i,i,i,19258,i
O=C(CSc1nncs1)Nc1nnc(-c2ccccc2)o1,i,i,i,i,i
CCc1nnc(NC(=O)c2ccc3c(c2)C(=O)N(CC)C3=O)s1,i,i,i,23383,i
COc1cc(-c2nnc(CSc3nnc(Nc4ccc(Oc5ccccc5)cc4)s3)o2)cc(OC)c1OC,i,i,i,i,i
COc1ccc(CCC(=O)N2CCN(C3CCCCC3)CC2)cc1,i,i,i,20796,i
O=C(CSc1nnc(-c2ccc(O)cc2)n1Cc1ccco1)N1CCc2ccccc2C1,i,i,i,16322,i
CC(=O)Nc1ccc(-c2nnc(SCc3c(C)cc(C)cc3C)n2C)cc1,i,i,i,23890,i
SMILES,BoNT-A LC inh2,Anthrax LF prot,BoNT F protease,Autofluor counter,Vc quorum ag
COC(=O)c1ccc(NC(=O)c2cccc(Cl)c2)o1,i,i,i,23122,i
Nc1ccc2c(c1)Cc1c(F)cccc1-2,i,i,i,i,i
COC(=O)n1c(=O)oc2cc(S(=O)(=O)N3CCCCC3)ccc21,?,i,i,21823,i
Cn1c(=O)[nH]c(=O)c2c1nc(CN1CCN(c3cccc(Cl)c3)CC1)n2CCN1CCOCC1,?,i,i,20987,i
Cc1ccc(-c2nc(CS(=O)CC(=O)N3CCC4(CC3)OCCO4)c(C)o2)cc1 (configuration not stated),i,i,i,21619,i
COCCn1cnc2c1c(=O)n(CC(=O)OCC(=O)NCC(F)(F)F)c(=O)n2Cc1ccccc1,i,i,i,i,i
Cc1ccc(S(=O)(=O)NCCc2nnc3ccc(N4CCOCC4)nn23)cc1,i,i,i,i,i
COc1ccc(NC(=O)c2cc3ccccc3o2)cc1S(=O)(=O)N1CCCCC1,i,i,i,i,i
Cn1c(=O)[nH]c(=O)c2c1nc(Br)n2CCSc1nnnn1-c1ccccc1,i,i,i,i,i
COc1ccc(C(=O)NCc2nnc(SCC(=O)N3CCCC3)o2)cc1OC,nt,nt,nt,nt,i
COc1ccc(OC)c(NC(=O)Cc2coc3cc(C)cc(C)c23)c1,?,i,i,22476,i
